The nature of assay [1]: inhibitors of CD8+ T cell-vesicle binding, pilot screen, LFA-1/ICAM-1 modulator project, MLPCN validation set, flow cytometry (AID 2523;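 active = response below a set limit, under 55% cells CD8-positive and vesicle-bound, and CD8 cells' 90th-percentile brightness under 279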;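 as to vesicle binding response: mean PE anti-B7-1 fluorescence of CD8+ cells relative to row control; 100% = QL9-loaded vesicles with DMSO vehicle in the same plate row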). The settings on record: 2C mouse CD8+ T cells, at 7 µM, stronger effect = lower value; double positive events: measured here: CD8+/vesicle+ event percentage.
The target in assay [2] is Integrin beta-1 (Homo sapiens) + Integrin alpha-4 (Homo sapiens) (UniProt P13612+P05556). The experiment in a line: inhibition of HUTS-21 binding to VLA-4, pilot screen, VLA-4 allosteric modulator project, U937 cells, HUTS-21 mAb, flow cytometry, validation set (AID 2674;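 active = inhibition above 50%, about 3 SD of the validation set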;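 also: antibody binding induced by the VLA-4 ligand LDV present at three times its Kd; 0% = LDV ligand with antibody and no compound and 100% = antibody without LDV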). The settings on record: HUTS-21 LIBS mAb binding, at 6.7 µM, stronger effect = higher value, binding induced by LDV ligand.

Assay [3] in a line: superoxide lowering in aged yeast cells, pilot screen, validation compound set (AID 2706;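 active = superoxide response below 65% of plate, a cut near 3 SD across the whole screen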;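 also: yeast exposed to compound for one week at 30 degrees C before staining; 100% = mean of all compound wells on the same plate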). The following applies: S. cerevisiae aging, superoxide DHE fluorescence; at 10 µM, stronger effect = lower value.
For assay [4], the target named is Beta-adrenergic receptor kinase 1 (Homo sapiens) (UniProt P25098). The experiment in a line: GRK2 binders displacing RNA aptamer, biochemical, validation, human GRK2, bead flow cytometry (AID 488806;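 active = aptamer binding inhibition above 30%, about 3 SD of noise from non-fluorescent compounds; inactive = inhibition at or below 30%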). The following applies: bead-bound GRK2, FAM-aptamer displacement, at 10 µM, stronger effect = higher value.
In assay [5] the target is Beta-2 adrenergic receptor (Homo sapiens) (UniProt P07550). The experiment in a line: beta2AR agonists driving receptor internalization, pilot screen, cell-based, FAP fluorogen, flow cytometry, validation set (AID 504459;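 active = percent response above 42, roughly 3 SD of non-fluorescent test compounds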;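 also: agonist-driven loss of surface beta2AR via internalization measured by FAP dye flow cytometry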). The following applies: Am2.2-beta2AR cells, FAP surface receptor flow cytometry; at 10 µM; stronger effect = higher value.
Assay [6] deals with AP-2 complex subunit beta (Homo sapiens) (UniProt P63010). The experiment in a line: inhibitors of arrestin peptide binding to AP2, pilot screen, biochemical, validation set, GST-AP2 beads, flow cytometry (AID 504541;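 active = inhibition above 54%, about 3 SD of non-fluorescent compounds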;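 also: AP2 carries R879A mutation and is captured from E. coli lysate; bead-bound FITC arrestin peptide fluorescence measuring arrestin peptide binding to AP2; 0% = DMSO wells and 100% = excess unlabeled arrestin peptide control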). The settings on record: FITC arrestin peptide, at 10 µM, stronger effect = higher value, AP2 beta2 appendage fragment, R879A mutant.
Assay [7] is described as follows: yeast V-ATPase proton transport modulators, S. cerevisiae, pHLuorin, HTS validation (AID 504600; in the data active = response above about 15%;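 also: plate controls were DMSO for no effect and reference compound for full effect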). The settings on record: S. cerevisiae pHLuorin cytosolic pH, at 10 µM, stronger effect = higher value.
The test system of assay [8] is anti-desmoglein-3 scFv antibody binding to human DSG3. The experiment in a line: inhibitors of anti-DSG3 scFv binding to DSG3, pilot screen, biochemical, validation compound set, bead-based, flow cytometry (AID 588368;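 active = binding below the plate cutoff, the plate median minus 3 SD, with a reading above zero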;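 also: signal is the median channel fluorescence of bead-bound GFP antibody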). The following applies: Protein G beads, DSG3-Fc, scFv-GFP binding, at 10 µM, stronger effect = lower value.
Assay [9] is described as follows: inhibitors of fungal efflux pumps CDR1, CDR2, MDR1, pilot screen, validation compound set, multiplex, phenotypic (AID 588506;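 active = efflux inhibition above 0.42, the validation set average plus 4 SD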;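 also: Nile Red retained in cells so higher fluorescence means more efflux inhibition; 0 = negative control wells and 1 = enniatin B 25 µM full block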). The settings on record: S. cerevisiae pump-expressing triplex, Nile Red efflux flow cytometry; at 10 µM; stronger effect = higher value; the pumps come from Candida albicans.
Assay [10] has as its target ATP-binding cassette sub-family B member 6 (Homo sapiens) (UniProt Q9NP58). Put plainly: ABCB6 transporter inhibitors, pilot screen, K562-ABCB6 cells, flow cytometry, validation set (AID 588550;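 active = inhibition above the screen-wide mean plus 3 SD, about 51%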;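 also: 0% = DMSO wells and 100% = benzethonium chloride 70 µM positive control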). The settings on record: K562-ABCB6 porphyrin accumulation, 1 h, at 10 µM, stronger effect = higher value.
Assay [11] can be described thus: promoters of myeloid differentiation in arrested cells, primary screen, cell-based, GFP/MAC1 double positive, flow cytometry, validation set (AID 588685).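 Also: compound exposure lasts four days before antibody staining and flow analysis; 0% = DMSO wells and 100% = 5 µM fulvestrant positive control.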 The settings on record: ER-HoxA9 marrow cells, stronger effect = higher value, normalized: vehicle 0, fulvestrant 100.

Active and inactive are the calls of the source.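 The calls were made as follows, unless noted: active = differentiation response of at least 50%, scaled between solvent and reference control, from cells with both markers; inactive = the rest.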

Sequence of Beta-adrenergic receptor kinase 1 (Homo sapiens) (P25098 whole entry, looked up): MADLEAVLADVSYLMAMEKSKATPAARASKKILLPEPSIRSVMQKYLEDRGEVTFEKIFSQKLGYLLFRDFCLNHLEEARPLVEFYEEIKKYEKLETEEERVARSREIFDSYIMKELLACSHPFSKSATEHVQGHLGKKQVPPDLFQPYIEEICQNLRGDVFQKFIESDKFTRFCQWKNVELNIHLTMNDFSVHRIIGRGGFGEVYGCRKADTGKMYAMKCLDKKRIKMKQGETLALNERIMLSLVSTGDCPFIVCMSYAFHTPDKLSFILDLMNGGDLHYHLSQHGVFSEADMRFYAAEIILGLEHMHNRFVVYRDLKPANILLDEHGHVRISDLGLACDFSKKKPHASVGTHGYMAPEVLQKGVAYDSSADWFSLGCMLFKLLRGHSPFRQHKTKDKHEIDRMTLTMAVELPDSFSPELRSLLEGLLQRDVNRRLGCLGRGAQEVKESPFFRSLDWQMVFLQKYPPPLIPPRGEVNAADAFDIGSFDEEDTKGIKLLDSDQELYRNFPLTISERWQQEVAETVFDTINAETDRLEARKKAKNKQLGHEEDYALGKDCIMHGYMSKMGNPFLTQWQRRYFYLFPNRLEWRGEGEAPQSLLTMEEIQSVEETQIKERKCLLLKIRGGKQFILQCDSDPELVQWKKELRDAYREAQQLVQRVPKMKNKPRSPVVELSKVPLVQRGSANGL
Sequence of AP-2 complex subunit beta (Homo sapiens) (P63010 whole entry, looked up, the tested form may be a part, one chain of several): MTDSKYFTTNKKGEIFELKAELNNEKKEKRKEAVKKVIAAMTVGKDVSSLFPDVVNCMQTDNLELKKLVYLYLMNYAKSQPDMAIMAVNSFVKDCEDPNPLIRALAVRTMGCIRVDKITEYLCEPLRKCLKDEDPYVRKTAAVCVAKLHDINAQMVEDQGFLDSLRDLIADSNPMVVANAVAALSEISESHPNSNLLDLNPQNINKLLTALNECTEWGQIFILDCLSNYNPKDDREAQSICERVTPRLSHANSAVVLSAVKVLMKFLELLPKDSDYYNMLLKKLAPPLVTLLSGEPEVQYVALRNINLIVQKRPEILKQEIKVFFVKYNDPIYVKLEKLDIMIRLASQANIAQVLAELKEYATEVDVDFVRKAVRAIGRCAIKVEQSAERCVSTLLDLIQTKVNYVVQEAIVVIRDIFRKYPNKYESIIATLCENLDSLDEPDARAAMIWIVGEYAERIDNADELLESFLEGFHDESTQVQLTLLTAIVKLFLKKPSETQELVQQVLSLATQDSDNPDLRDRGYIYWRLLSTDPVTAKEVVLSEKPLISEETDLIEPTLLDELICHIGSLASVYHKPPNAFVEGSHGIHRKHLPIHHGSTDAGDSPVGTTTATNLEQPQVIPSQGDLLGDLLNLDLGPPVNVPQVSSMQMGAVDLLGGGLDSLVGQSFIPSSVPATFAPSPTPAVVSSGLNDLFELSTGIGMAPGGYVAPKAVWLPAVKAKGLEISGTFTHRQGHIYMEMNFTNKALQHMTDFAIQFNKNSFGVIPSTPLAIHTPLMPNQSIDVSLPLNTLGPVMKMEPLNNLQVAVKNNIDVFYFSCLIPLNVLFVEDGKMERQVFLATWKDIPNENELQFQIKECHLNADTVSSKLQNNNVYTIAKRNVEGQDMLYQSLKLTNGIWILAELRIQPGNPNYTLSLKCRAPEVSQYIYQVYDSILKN
Sequence of ATP-binding cassette sub-family B member 6 (Homo sapiens) (Q9NP58 whole entry, looked up): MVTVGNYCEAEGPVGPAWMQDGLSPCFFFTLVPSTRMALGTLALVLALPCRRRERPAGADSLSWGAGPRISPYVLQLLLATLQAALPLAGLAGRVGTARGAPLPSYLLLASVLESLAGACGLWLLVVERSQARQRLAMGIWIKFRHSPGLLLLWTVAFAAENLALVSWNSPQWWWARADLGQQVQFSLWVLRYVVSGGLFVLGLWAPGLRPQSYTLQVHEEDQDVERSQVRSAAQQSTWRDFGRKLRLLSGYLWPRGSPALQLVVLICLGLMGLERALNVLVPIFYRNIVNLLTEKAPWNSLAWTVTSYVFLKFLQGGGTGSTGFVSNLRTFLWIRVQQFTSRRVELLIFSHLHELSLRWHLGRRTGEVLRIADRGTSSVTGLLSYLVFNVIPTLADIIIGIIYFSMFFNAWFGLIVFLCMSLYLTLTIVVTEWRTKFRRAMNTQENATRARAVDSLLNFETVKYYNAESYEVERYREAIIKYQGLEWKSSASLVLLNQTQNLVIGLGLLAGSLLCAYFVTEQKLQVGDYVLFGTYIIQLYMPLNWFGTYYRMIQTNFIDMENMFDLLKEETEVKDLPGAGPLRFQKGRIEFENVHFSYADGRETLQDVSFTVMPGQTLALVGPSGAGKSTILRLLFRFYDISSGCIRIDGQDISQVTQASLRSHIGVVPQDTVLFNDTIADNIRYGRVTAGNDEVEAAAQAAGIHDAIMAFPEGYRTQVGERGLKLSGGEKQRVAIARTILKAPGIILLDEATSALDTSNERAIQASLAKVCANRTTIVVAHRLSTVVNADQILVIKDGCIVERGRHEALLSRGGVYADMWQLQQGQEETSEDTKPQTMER
Sequence of Integrin beta-1 (Homo sapiens) + Integrin alpha-4 (Homo sapiens) (P05556 whole entry, looked up): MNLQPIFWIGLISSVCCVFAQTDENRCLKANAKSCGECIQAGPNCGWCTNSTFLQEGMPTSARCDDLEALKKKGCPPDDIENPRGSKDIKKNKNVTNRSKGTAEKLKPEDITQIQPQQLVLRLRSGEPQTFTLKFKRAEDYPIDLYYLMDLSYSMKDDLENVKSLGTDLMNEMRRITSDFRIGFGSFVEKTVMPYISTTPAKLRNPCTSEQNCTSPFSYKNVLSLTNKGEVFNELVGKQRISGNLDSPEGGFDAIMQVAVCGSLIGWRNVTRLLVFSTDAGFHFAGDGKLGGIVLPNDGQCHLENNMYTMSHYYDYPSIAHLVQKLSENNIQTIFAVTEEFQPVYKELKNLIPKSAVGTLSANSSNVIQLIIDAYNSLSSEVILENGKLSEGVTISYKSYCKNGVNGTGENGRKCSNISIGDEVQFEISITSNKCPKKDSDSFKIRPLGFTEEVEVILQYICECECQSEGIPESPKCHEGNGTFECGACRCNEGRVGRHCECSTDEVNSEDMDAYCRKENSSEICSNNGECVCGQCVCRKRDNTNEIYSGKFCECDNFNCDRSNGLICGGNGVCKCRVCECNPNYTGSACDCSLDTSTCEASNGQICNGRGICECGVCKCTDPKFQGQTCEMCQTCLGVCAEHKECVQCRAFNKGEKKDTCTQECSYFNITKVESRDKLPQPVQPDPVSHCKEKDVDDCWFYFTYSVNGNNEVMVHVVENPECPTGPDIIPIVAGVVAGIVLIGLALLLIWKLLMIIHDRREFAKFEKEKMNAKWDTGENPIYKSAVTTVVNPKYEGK
Sequence of Integrin beta-1 (Homo sapiens) + Integrin alpha-4 (Homo sapiens) (P13612 whole entry, looked up): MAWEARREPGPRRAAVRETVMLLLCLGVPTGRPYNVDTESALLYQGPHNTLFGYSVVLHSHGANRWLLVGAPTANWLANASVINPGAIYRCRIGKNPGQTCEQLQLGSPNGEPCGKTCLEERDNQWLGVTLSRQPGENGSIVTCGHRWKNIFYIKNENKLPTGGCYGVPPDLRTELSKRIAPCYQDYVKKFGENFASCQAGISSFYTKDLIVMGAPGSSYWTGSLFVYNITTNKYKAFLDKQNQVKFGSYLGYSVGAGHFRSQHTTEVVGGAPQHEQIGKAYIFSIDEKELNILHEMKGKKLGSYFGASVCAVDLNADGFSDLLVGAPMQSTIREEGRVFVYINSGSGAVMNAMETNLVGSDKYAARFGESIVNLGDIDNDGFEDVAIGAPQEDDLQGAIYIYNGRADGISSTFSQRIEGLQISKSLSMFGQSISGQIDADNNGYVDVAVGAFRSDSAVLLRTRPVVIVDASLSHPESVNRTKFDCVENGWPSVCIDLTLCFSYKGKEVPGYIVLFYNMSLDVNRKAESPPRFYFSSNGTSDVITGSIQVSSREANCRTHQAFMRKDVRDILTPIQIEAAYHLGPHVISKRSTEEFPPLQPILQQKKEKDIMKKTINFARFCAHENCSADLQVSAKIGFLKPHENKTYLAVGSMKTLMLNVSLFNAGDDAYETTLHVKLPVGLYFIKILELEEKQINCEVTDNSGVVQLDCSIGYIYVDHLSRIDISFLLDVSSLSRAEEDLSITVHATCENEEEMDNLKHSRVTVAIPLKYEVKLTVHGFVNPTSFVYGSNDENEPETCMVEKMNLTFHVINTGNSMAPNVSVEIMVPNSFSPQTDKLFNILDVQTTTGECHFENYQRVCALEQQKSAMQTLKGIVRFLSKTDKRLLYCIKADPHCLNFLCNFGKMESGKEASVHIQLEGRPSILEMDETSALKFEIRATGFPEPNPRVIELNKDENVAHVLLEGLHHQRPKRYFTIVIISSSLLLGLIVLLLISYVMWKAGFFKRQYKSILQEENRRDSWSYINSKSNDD
Sequence of Beta-2 adrenergic receptor (Homo sapiens) (P07550 whole entry, looked up): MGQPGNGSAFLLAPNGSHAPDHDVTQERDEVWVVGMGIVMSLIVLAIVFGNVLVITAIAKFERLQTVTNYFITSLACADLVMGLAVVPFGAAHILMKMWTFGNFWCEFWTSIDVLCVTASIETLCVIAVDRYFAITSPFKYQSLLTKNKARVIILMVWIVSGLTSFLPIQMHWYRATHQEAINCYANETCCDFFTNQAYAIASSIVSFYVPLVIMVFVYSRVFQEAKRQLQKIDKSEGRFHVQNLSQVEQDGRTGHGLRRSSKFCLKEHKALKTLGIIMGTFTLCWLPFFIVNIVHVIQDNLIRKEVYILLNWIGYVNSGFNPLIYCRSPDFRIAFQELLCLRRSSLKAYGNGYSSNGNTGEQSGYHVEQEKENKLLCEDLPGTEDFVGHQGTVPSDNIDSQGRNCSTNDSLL

With `CC(=O)/C=C/c1ccc(C)o1`, the double positive events in assay [1] came to 62.2%. Further, in [1], the vesicle binding response is 175% (inactive). For the same compound, the inhibition in assay [2] is 5.03% (inactive); in assay [6], 15.9% (inactive); in assay [10], 3% (inactive). Also, the superoxide response (% of plate) in assay [3] was 95.6% (inactive). Besides, in assay [4], the aptamer binding inhibition is -4% (inactive). The response in assay [5] was 14.7% (inactive); in assay [7], 0.22% (inactive). Besides, the binding (% of control) in assay [8] is 102% (inactive). The efflux inhibition (fraction of control) in assay [9] is 0.51 (active). Besides, in assay [11], the differentiation response is 28% (inactive).
The compound `Cc1cccc(C2=N/C(=C\c3cccnc3)C(=O)O2)c1` registered a double positive events in assay [1] of 63.6%. For the same compound, the vesicle binding response in assay [1] is 179% (inactive). In addition, the inhibition was 5.03% (inactive) in assay [2], -1.05% (inactive) in assay [6] and 3% (inactive) in [10]. Moreover, in assay [3], the superoxide response (% of plate) is 98.1% (inactive). The aptamer binding inhibition in assay [4] was 2% (inactive). The response in assay [5] was 13.3% (inactive); in assay [7], -1.71% (inactive). For the same compound, the binding (% of control) in assay [8] was 104% (inactive). Besides, in assay [9], the efflux inhibition (fraction of control) is 0.12 (inactive). The differentiation response in [11] was 103% (active).
`Cc1cc(=O)oc(C)c1C(=O)NCCC(C)C` gave a double positive events in assay [1] of 53.1%. In addition, the vesicle binding response in assay [1] was 150% (inactive). Moreover, the values for the inhibition in assay [2], in [6] and in [10] were -1.17% (inactive), -9.02% (inactive) and 15% (inactive), respectively. The superoxide response (% of plate) in assay [3] was 87.3% (inactive). Further, the aptamer binding inhibition in assay [4] was 0% (inactive). Further, the response in [7] was 7.71% (inactive). Besides, the binding (% of control) in [8] is 102% (inactive). Further, in assay [9], the efflux inhibition (fraction of control) is 0.37 (inactive). For the same compound, the differentiation response in assay [11] was 32.1% (inactive).
Turning to `CSc1ccc2c(c1)N(CCC1CCCCN1C)c1ccccc1S2` (stereo not given), the double positive events in [1] came to 66.7%. The vesicle binding response in [1] is 166% (inactive). Moreover, the inhibition in [2] was 27.1% (inactive); in [6], 0.21% (inactive). The superoxide response (% of plate) in [3] was 88.6% (inactive). The aptamer binding inhibition in [4] was -7% (inactive). Moreover, the response in assay [5] was 60.7% (active); in assay [7], -0.24% (inactive). Besides, in [8], the binding (% of control) is 106% (inactive). For the same compound, the efflux inhibition (fraction of control) in [9] was -0.145 (inactive). For the same compound, the differentiation response in [11] is 11.5% (inactive).
As for `C=CCNC(=S)N1CCc2c([nH]c3ccccc23)C1C` (stereo not given), the double positive events in assay [1] worked out at 60.6%. The vesicle binding response in assay [1] is 194% (inactive). Also, the inhibition in [2] is 15.1% (inactive); in assay [6] it was -13.8% (inactive); in [10], 15% (inactive). The superoxide response (% of plate) in assay [3] was 99% (inactive). In addition, the aptamer binding inhibition in assay [4] is -3% (inactive). For the same compound, the response in assay [5] is -13% (inactive); in assay [7] it was 2.11% (inactive). In assay [8], the binding (% of control) was 102% (inactive). Besides, in assay [9], the efflux inhibition (fraction of control) is -0.09 (inactive). Moreover, in assay [11], the differentiation response is -11.9% (inactive).
In assay [1], `OC(CCCN1CCCCC1)(c1ccccc1)c1ccccc1` returned a double positive events of 62.8%. Further, the vesicle binding response in [1] is 250% (inactive). Moreover, the inhibition in assay [2] is 19.1% (inactive); in [6], -8.31% (inactive); in assay [10] it was 4% (inactive). The superoxide response (% of plate) in [3] was 104% (inactive). Moreover, the aptamer binding inhibition in assay [4] is -3% (inactive). The response in assay [5] was -0.72% (inactive); in [7], 2.56% (inactive). Moreover, the binding (% of control) in assay [8] was 108% (inactive). In [9], the efflux inhibition (fraction of control) was 0.34 (inactive). In assay [11], the differentiation response was -2.46% (inactive).
As for `COc1ccc2c(CCNC(=O)c3ccc([N+](=O)[O-])cc3)c[nH]c2c1`, in assay [1], the double positive events was found to be 56.1%. Further, the vesicle binding response in assay [1] was 210% (inactive). Further, the inhibition in [2] was -5.89% (inactive); in [6], -2.03% (inactive); in assay [10] it was 4% (inactive). Further, the superoxide response (% of plate) in [3] is 105% (inactive). Moreover, the aptamer binding inhibition in assay [4] was 3% (inactive). For the same compound, the response is 7.52% (inactive) in assay [5] and -0.21% (inactive) in assay [7]. Also, the binding (% of control) in [8] is 101% (inactive). Moreover, the efflux inhibition (fraction of control) in assay [9] is -0.03 (inactive). Besides, the differentiation response in [11] was -21.6% (inactive).
`Cc1ncc(C(=O)O)c(C(=O)O)c1N` registered a double positive events in assay [1] of 52.2%. For the same compound, the vesicle binding response in assay [1] was 184% (inactive). Also, the inhibition is 4.42% (inactive) in assay [2], -2.62% (inactive) in [6] and 8% (inactive) in [10]. Besides, in [3], the superoxide response (% of plate) is 110% (inactive). The aptamer binding inhibition in assay [4] was 2% (inactive). In addition, the response in assay [7] was -3.73% (inactive). In addition, the binding (% of control) in assay [8] is 100% (inactive). Further, in assay [9], the efflux inhibition (fraction of control) is -0.09 (inactive). Besides, the differentiation response in assay [11] is -14.7% (inactive).
As to `CNS(=O)(=O)c1ccc(C)cc1`, in assay [1], the double positive events came to 56.5%. In addition, the vesicle binding response in [1] is 148% (inactive). Moreover, the inhibition in assay [2] is 6.29% (inactive); in assay [6], -8.71% (inactive); in assay [10] it was 8% (inactive). Besides, the superoxide response (% of plate) in assay [3] was 99.3% (inactive). Moreover, the aptamer binding inhibition in assay [4] is 2% (inactive). For the same compound, the response in assay [7] was 17.1% (active). In assay [8], the binding (% of control) was 93.9% (inactive). Also, in [9], the efflux inhibition (fraction of control) was 0.1 (inactive). The differentiation response in [11] is -0.2% (inactive).
In the case of `CNC[C@H](O)c1cccc(O)c1`, the double positive events in [1] came out at 61.2%. Moreover, in assay [1], the vesicle binding response was 124% (inactive). For the same compound, the values for the inhibition in assay [2], in assay [6] and in [10] were -10.5% (inactive), -4.38% (inactive) and -8% (inactive), respectively. The superoxide response (% of plate) in assay [3] is 96.3% (inactive). Further, the aptamer binding inhibition in assay [4] is 0% (inactive). Further, the response in [7] was 3.91% (inactive). For the same compound, in assay [8], the binding (% of control) is 102% (inactive). In addition, in assay [9], the efflux inhibition (fraction of control) was 0.875 (active). The differentiation response in assay [11] is 7.13% (inactive).
The compound `COc1ccc(/C=C2\CCn3c2nc2cc(C(=O)O)ccc2c3=O)cc1OC` gave a double positive events in assay [1] of 60.5%. Moreover, the vesicle binding response in assay [1] is 178% (inactive). The inhibition in [2] is 5.61% (inactive); in [6] it was -3.78% (inactive); in [10], 2% (inactive). Also, the superoxide response (% of plate) in assay [3] is 108% (inactive). Moreover, in [4], the aptamer binding inhibition is 1% (inactive). Also, the response in [5] is 7.98% (inactive); in assay [7], 0.13% (inactive). The binding (% of control) in assay [8] was 102% (inactive). For the same compound, in [9], the efflux inhibition (fraction of control) was 0 (inactive). Besides, the differentiation response in [11] is -8.96% (inactive).
`COc1ccc(C(=O)/C=C/c2cc(C(=O)O)cc3c2OCOC3)c(O)c1` came in with a double positive events in assay [1] of 54.5%. Also, in assay [1], the vesicle binding response is 202% (inactive). Besides, the figures for the inhibition in assay [2], in [6] and in assay [10] were -3.97% (inactive), -2.5% (inactive) and 0% (inactive), respectively. The superoxide response (% of plate) in [3] was 99.9% (inactive). For the same compound, the aptamer binding inhibition in [4] is 6% (inactive). In addition, the response in assay [7] was -6.09% (inactive). Moreover, in [8], the binding (% of control) was 95.7% (inactive). Also, the efflux inhibition (fraction of control) in [9] was -0.43 (inactive). For the same compound, the differentiation response in assay [11] is -1.82% (inactive).
In turn, `CC(C)CC(=O)N(Cc1ccc(F)cc1)C1CCS(=O)(=O)C1` (stereo not given) gave a double positive events in assay [1] of 61.8%. Also, the vesicle binding response in assay [1] was 204% (inactive). In addition, the figures for the inhibition in [2], in assay [6] and in assay [10] were 0.25% (inactive), 1.93% (inactive) and 19% (inactive), respectively. Also, in assay [3], the superoxide response (% of plate) was 114% (inactive). In addition, the aptamer binding inhibition in assay [4] is 2% (inactive). Further, the response in assay [5] is 22.9% (inactive); in [7], 3.28% (inactive). In addition, the binding (% of control) in assay [8] was 102% (inactive). Besides, in assay [9], the efflux inhibition (fraction of control) is 0.91 (active). The differentiation response in assay [11] is -8.96% (inactive).

The record behind these values is PubChem BioAssay.
